From PubChem BioAssay AID1508600 (Functional Genomics Laboratory (NCATS/FGL), 2020) come the findings set out here.

The whole screen tested about 53,000 sequences, of which about 3,700 (7%) were called active. Only a selection was taken, and actives are over-represented in it overall. Unmarked numbers belong to inactive results.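 How the source made its calls: active means gene knockdowns whose robust z-score for IL-1 alpha signal is at least 2 or at most -2, so actives lie on both sides; inactive means the rest.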

This assay is described as follows: Components of the Cytosolic LPS Sensing Pathway: Gene Identification via Genome-wide siRNA Screen.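 Further: robust z of the log signal after scaling to non-targeting control siRNA wells of the plate.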 The conditions noted are these: RAW264.7 macrophages, IL-1a HTRF, actives lie on both sides, screened at 100 nM (by protocol), cells primed 5 h with Pam3CSK4 first. In short, it runs like this: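 Knockdown: 100 nM siRNA, 48h, RAW264.7. Stimulation: Pam3CSK4 5 h, then LipidA via TransIT-TKO 24 h. Output: supernatant IL-1a HTRF, negative-control-normalized, log robust z-score; viability by CellTiter-Glo.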
For GGGCUCUGUGGAAAUCAUGTT against Rnf187, the z-score was -0.043.
On to CCGAAGUGCAACAAGCCAATT against Abl2, for which the z-score was 1.17.
With GCUACAUAAUUCCGAAGUUTT against Fmr1 the figure was 2.23 (active); with GGUUUUGCACAGCAUUGGUTT against Efna1, -1.02.
Take GGACUUUGAAGAACUAAGUTT against Tfrc: the z-score is 1.01.
Under GGACAUGACAUUUUUACGCTT against Cyp4f16 stands -1.26.
With GCUCAACAAGGAUACGGUGTT against Tnfrsf11a the figure was 0.704; with GGAGGUAUUUACCAAAGAUTT against Acer2, 0.453.
Under GGUUACUAGAUGUAUUUUGTT against Ppp3cb stands -0.785.
Turning to CCAUUUAUAUCAGGCAUCATT against Lrit1, the z-score is -0.647.
On to GGACCAGAAAUACAUUUUCTT against Arhgef2, for which the z-score was -0.288.
With GGUACUCGAAUCUGACCUCTT against Nqo1 the figure was 2.04 (active); with GGAAAUAGACACCAAGAGCTT against Mau2, -1.64; with GGUACUGGAUCAAAGAAACTT against Gm11992, -1.75.
With GGGAUUUAAAGCCAACUUGTT against Sfpq the figure was 0.62; with GGUUCUCGUGUGGCACACUTT against B3gat2, 0.126; with GCUUGGAAGGGACUUCAAUTT against Trp73, 2.97 (active).
For the sequence “GGACCAAGGAGCAUUGAAATT against Fkbp7”, the z-score was 1.06.
With CGUUGUAUGCUAGUACUGATT against Olfr1501 the figure was -1.17.
With GGGUGAGACUUUUAUUAUUTT against Epdr1 the figure was -0.468; with GGGAGAACAGUGUUCAGAGTT against Bhlha15, -0.151; with CCUUGUGCCAAAUACUUCATT against Inava, -0.00772.
With GGUAUGCUCUCUGUUGACUTT against Olfr922 the figure was 0.472.
With GCUUCAACCCGGUCACACUTT against Kif6, the z-score is 2.81 (active).
With CGACCAGCUUCUAGUGCUUTT against Pcdha8, the z-score is -0.431.
With CCUAAAAGUGCCUUACUAATT against Ftdc2 the figure was 0.679; with GGCCAAAGCCAGAAUCUCATT against Zfp281, 3.07 (active); with CCCAAAAUACAUCAUCAAUTT against Psmc2, -0.444.
With UGAAGCUGUCCCGGACUAATT against Shf the figure was 0.731; with GGAAUAUCAGCCAUAAGUUTT against Cplx4, 1.78.
Under GGACAAGUUCUGUUGGUAUTT against Zfp275 stands 0.121; under CGAUCCAUGUUGUAAGCGCTT against Adam39, 0.347; under GGAAGAAAACACCAUUUUUTT against Irf6, 3.12 (active).
Take GGUGACAUAUUUGAAGUGGTT against Dmwd: the z-score was -0.000303.
Under CGGAUUCGUCUGUUUUCUGTT against Ddi2 stands 1.97; under GGCAUGAGGGCAAAUGAAATT against 4933434M16Rik, -0.707; under GGCCCAACAUAUAUCAAAUTT against Adck2, 1.38.
Under GGGUGGUGUUCCAUGACAGTT against Ubp1 stands -1.82; under CCACCCUCUUCAUAACAGUTT against Med27, -0.82.
Regarding GCCAAACUUACGUUUUUGATT against Trak2, the z-score was 0.81.
Under GGCUACCAUGGACACAUCATT against Magea7-ps stands -2.31 (active); under GGUAUUUCAGAUAACCUGGTT against Bbs12, 2.9 (active); under GGUGGCAGUCACCAUUCUUTT against Il17rd, -0.364.
With GGUGUCCGUAAAUGGAGUGTT against A430033K04Rik the figure was 0.809; with GGGAAAAAGAACAAGAUCATT against Cep57l1, -0.799; with GGGUAAACUGUGGAGAAAUTT against Fam214b, -0.833.
Under GGGCUAUUGCAUCUUUUAATT against Olfr711 stands -0.0884; under GGAAUUGUUAAUUGUGGGATT against Stau2, -2.25 (active).
With GGUCCUACUAUAACCUGCGTT against Gdf3, the z-score is -0.103.
Turning to CCUUGGCAGGUAUAGUGUUTT against Klk9, the z-score was -1.09.
Under GGUUCUUUUCAGCUCAUUATT against Toporsl stands -0.0962; under GGAUCAACAGUCAAUUGUGTT against Tax1bp1, -2.16 (active).
Under GGUCUGAGUUUUAAACAGUTT against Gmfb stands 1.13; under GGAAGAAAUGGACCAGCUGTT against Hgh1, -0.416.
Under GGGCAUGUGAAGAUGUGCGTT against Map2k3 stands -0.272; under GGUGUACCAGCAUAGCUGUTT against Hps5, 1.24; under GGAAGAGUGUUUAAACUAUTT against Kbtbd8, -0.591.
As to GCCUUUACUGGAUUCAUUGTT against Acadm, the z-score was 2.53 (active).
Under CCGAGACAUAUACAAAGGATT against Klkb1 stands -0.36.
GGCCCAAACCUUAAAGUCCTT against Smyd4: the z-score is -0.194.
Regarding GGCAUUGACCCUUCUUGGATT against Stam2, the z-score was -0.395.
For GGUAGUCAAGUCGAAAGUATT against Ccdc18, the z-score is -2.19 (active).
Under GCCUGUUCGGUGUUCAACUTT against Etv3 stands 0.808.
Under GCAGAGGUACGUGUUUGACTT against Gdf5 stands 0.933; under GGAUCUCAAUGUUCACUUGTT against Bpifb2, -0.817; under CGACCAGAGUUAUCUGAAUTT against Ctf2, 2.2 (active).
Consider GCCUCUACUUUACCAAGUUTT against Olfr883, for which the z-score is 0.523.
With GGAGGCUGUUGUGGAUCUUTT against Acin1 the figure was 1.03; with GGAGAGUCCACUAAUACUGTT against Dmrt3, 0.217; with GGGCUUUGGAUGAACUGCATT against Cldn17, -0.0702.
Under CGAUGGUGAUUAUCUAAAATT against Tm4sf4 stands -0.0694.
With GGAAAUCACCAACUUGGCCTT against Pou3f3 the figure was -0.0208; with GGAAACAGCAUCAUCAUGUTT against Snrpg, -2.28 (active).
CCCACUCCUUCUAAAAGUUTT against Cyp3a13: the z-score is -0.909.
With GGAGAAACUGGCUUUCUCUTT against Zp3 the figure was 0.918; with GCAGAGACGUGAUUGAUCGTT against H2bc18, -1.17.
Under GCCACUCAAAGUUCGAAGGTT against Tmem51 stands -0.515; under GGAAGCUGAAGGUUUGCCATT against Wipi2, -0.529; under GGUGGCAGACAUUUCAACATT against Ifi27, 1.54.
With GGGCUUCUUUGACCUCAUCTT against Kdelr1 the figure was -2.71 (active).
As for GCAUAAGCCACACCCUCUGTT against Cops7a, the z-score is 1.03.
GGACAAUUCCAGUCAAUAATT against Ccdc115: the z-score was -1.01.
With GCACUAAAUCCUUUGAUAUTT against Olfr307 the figure was 1.08.
Under GACCUACCAGAUGAAGGUCTT against Vmn1r28 stands 0.29; under GGGAUCAAGUUAAAUAGACTT against Snhg16, -0.184; under CCUGGUGUUCGUGUACCUGTT against Cdk5r2, 3.1 (active).
As to CCACGACACGCAAGAUGAGTT against Fzd8, the z-score was -0.756.
With CGCCUUAUAAUAUACCUAUTT against Clmp the figure was 1.12; with CGAGCUGAACAGAAUGAUATT against Krt85, 0.265; with GCCUACAGGAGUGAGAUAATT against Arhgap33os, -1.36.
With GGGUAUUCAUGAUGUCUUUTT against Kctd6 the figure was 1.39; with GGCUCUUUCAACGUAAAUUTT against Fan1, -2.72 (active).
On to GCAAUACGAAGGCGAAAGCTT against P3h4, for which the z-score is -1.68.
For the sequence CCAUUGAAUCAGUUGAAGUTT against Slc5a7, the z-score was 1.21.
With GGGCAUUGCCAGGAAUUAUTT against Lrp1b the figure was 1.31; with GGUCACUGAACCUAUUUCCTT against Arhgap15, -2.56 (active).
As to GGACAACGAUAGCUAACCUTT against Tmem63a, the z-score was 0.453.
Under GGCAUCCACACAGAACAAGTT against Zfp467 stands -0.287; under GCGCUUCCAAUAACAAAAATT against 1700123L14Rik, -2.19 (active); under GGUCGUCUGAUUUUUGAUATT against Atp1a1, 0.391.
GGUGGUAAUUGGUGUGGCATT against Slc9b2: the z-score was -0.188.
With GGAUAACUAUAUUCCAGUGTT against Rhobtb3 the figure was 0.885.
Under GGAAAACACCUACCUGUGGTT against Slc25a3 stands -1.48; under GGAGGCACAGAGAUUGAAGTT against Sry, 0.247; under GCCAGUACUUAGGUCUAAGTT against Mrps25, 1.24.
Under CGAACACUAAGCUUUGAUATT against Rab11fip2 stands -0.493; under GGGAGAUGCAACCUCUCUUTT against Dennd5b, 2.91 (active); under GGACACCAACAUAUUGUUCTT against Slc13a2, -0.128.
